The source made the active and inactive calls. No rule for the calls is given here.
biological target: Mucolipin-3 (Homo sapiens) (UniProt Q8TDD5); assay: TRPML3 and TRPML2 channel agonists, cell-based, patch clamp, Fura-2 profiling panel (AID 2116); conditions: HEK293 cells expressing TRPML3-YFP, TRPML3 Fura-2 Imaging; Fura-2 340/380 ratio change, at 10 µM, stronger effect = higher value
Sequence (Q8TDD5 whole entry, looked up): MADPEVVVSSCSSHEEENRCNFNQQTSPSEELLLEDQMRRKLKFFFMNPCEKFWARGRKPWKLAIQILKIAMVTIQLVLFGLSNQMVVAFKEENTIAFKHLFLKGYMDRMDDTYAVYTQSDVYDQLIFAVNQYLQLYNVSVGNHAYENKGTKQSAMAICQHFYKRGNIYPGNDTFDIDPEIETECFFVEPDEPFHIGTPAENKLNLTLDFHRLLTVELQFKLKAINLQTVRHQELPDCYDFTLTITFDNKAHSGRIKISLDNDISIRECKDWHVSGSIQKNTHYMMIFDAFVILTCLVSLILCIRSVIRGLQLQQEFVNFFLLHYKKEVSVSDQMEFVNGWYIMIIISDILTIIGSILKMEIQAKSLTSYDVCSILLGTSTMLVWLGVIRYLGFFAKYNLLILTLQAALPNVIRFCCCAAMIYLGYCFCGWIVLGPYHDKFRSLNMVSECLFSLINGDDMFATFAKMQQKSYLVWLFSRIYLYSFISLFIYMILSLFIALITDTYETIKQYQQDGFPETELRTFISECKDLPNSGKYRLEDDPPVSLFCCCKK

SMILES | delta F ratio | outcome
O=S(=O)(NC1CCCCC1N1CCOCC1)c1ccc(Cl)cc1 (stereo not given) | 1.38 | active; no effect on six other TRP channels
Cc1ccc(S(=O)(=O)Nc2ccccc2-c2ccccc2)cc1 | 0.51 | active; no effect on six other TRP channels
O=S(=O)(Nc1ccccc1N1CCOCC1)c1ccc(Cl)s1 | 0.93 | active; no effect on six other TRP channels
Cc1ccc(N2CCN(S(=O)(=O)N3CCCCC3)CC2)c(C)c1 | 0.99 | active; no effect on six other TRP channels
O=S(=O)(Nc1ccccc1N1CCCCC1)c1ccc(Cl)s1 | 1 | active; no effect on six other TRP channels
